# This is a sample that favours compounds with a hit; in the whole collection about 2.9% have one here.
# pPAFAH inh – inhibitors of human plasma PAF acetylhydrolase (pPAFAH); Q13093; recombinant pPAFAH, FP-rhodamine probe fluorescence polarization; inhibition, % at 3.39 µM; 1.5% of 330,000 active;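 active = inhibition above the mean inhibition across the screen plus 3 SD, cut at about 25% in these data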;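 note: inhibitors block binding of the rhodamine activity-based probe so polarization drops; 0% = enzyme with DMSO and 100% = wells lacking pPAFAH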
# Fam108B inh – blocks mouse Fam108B hydrolase in RBBP9 counter-screen; 0.33% of 300,000 active; inhibition, % at 9.51 µM; recombinant Fam108B, FP-Rh probe fluorescence polarization; AID 1947;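 active = inhibition above the screen mean inhibition plus 3 SD, computed separately per campaign, cut at about 18% in these data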;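 note: inhibitors lower polarization as less probe binds the enzyme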
# PAFAH2 FP inh – inhibitors of human PAFAH2. 0.99% of 340,000 active. inhibition, % at 3.39 µM. recombinant PAFAH2, FP-rhodamine activity probe, fluorescence polarization. AID 492956;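 active = inhibition above the mean over all tested compounds plus 3 SD, cut at about 30% in these data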;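 note: inhibitors block probe labeling of enzyme so polarization drops; 0% = enzyme with DMSO and 100% = wells lacking PAFAH2 protein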
# PME-1 inh – blocks human protein phosphatase methylesterase 1 | Q9Y570 | recombinant PME-1, FP-Rh probe fluorescence polarization | inhibition, % at 5.9 µM | 0.53% of 320,000 active | AID 2130;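 active = inhibition above the campaign mean of all compounds plus 3 SD, cut at about 26% in these data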;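 note: competitive labeling of PME-1 active site by serine hydrolase directed probe; 0% = PME-1 with DMSO and 100% = wells lacking PME-1 enzyme; inhibitors block probe labeling so polarization falls and inhibition rises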
# Target sequence (Q9Y570 whole entry, looked up): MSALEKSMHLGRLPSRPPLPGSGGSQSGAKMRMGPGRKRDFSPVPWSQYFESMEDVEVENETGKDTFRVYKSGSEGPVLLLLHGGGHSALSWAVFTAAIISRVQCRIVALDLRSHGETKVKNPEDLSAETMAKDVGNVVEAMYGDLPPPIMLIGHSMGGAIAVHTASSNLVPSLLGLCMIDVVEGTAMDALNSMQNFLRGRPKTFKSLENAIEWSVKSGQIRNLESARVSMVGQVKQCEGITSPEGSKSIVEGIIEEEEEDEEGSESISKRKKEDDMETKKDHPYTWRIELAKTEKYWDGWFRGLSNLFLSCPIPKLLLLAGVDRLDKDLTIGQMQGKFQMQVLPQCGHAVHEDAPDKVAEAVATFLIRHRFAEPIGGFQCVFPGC
# PAFAH1B2 inh – PAFAH1B2 (human) inhibition. inhibition, % at 3.39 µM. AID 492953. 1.2% of 340,000 active. recombinant PAFAH1B2, FP-rhodamine activity probe, fluorescence polarization. P68402;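 active = inhibition above the mean of all tested compounds plus 3 SD, cut at about 24% in these data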;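 note: 0% = enzyme with DMSO and 100% = wells lacking PAFAH1B2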
# PAFAH1B3 FP inh – blocks human PAF acetylhydrolase 1B catalytic subunit 3; Q15102; recombinant PAFAH1B3, FP-rhodamine probe, fluorescence polarization; inhibition, % at 3.39 µM; 0.28% of 340,000 active; AID 492972;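 active = inhibition above the screen-wide average of all tested compounds plus 3 SD, cut at about 25% in these data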;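 note: 0% = enzyme with DMSO only and 100% = wells lacking PAFAH1B3 protein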
# PAFAH2 confirm – confirmation of human PAFAH2 inhibitors; inhibition, % at 3.39 µM; AID 493030; 65% of 2,300 active; shares compounds with PAFAH2 FP inh; recombinant PAFAH2, FP-rhodamine activity probe, fluorescence polarization;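 active = mean inhibition over three repeats above a set limit taken from the earlier primary screen, cut at about 30% in these data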;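 note: inhibitor blocks binding of rhodamine activity probe so polarization falls; 0% = enzyme with DMSO and 100% = wells lacking PAFAH2 protein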
# PAFAH1B3 conf FP – confirmation of human PAFAH1B3 inhibitors. shares compounds with PAFAH1B3 FP inh. recombinant PAFAH1B3, FP-Rh activity-based probe, fluorescence polarization. inhibition, % at 3.39 µM. 30% of 390 active. AID 493032;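 active = average inhibition over triplicate runs above the hit cutoff set in the earlier primary screen, cut at about 25% in these data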;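 note: 0% = enzyme with DMSO and 100% = wells lacking PAFAH1B3 protein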
# Starred values were filed as active, the others as inactive; . = not tested or not shown.
SMILES,pPAFAH inh,Fam108B inh,PAFAH2 FP inh,PME-1 inh,PAFAH1B2 inh,PAFAH1B3 FP inh,PAFAH2 confirm,others
Cc1ccc(/C=C2\C(=O)NC(=O)N(CC3CCCO3)C2=O)s1 (configuration not stated),0,-6,33*,-1,5,2,8,
CC(NC(=O)N1CC1(C)C)c1ccccc1 (configuration not stated),.,.,7,.,1,5,.,
COC(=O)C1=C(c2ccccc2OCc2ccccc2)C[C@@H]2CC[C@H]1N2C(=O)NCc1ccc(OC)c(OC)c1,7,.,12,-4,-5,13,.,
CC(=O)Nc1ccc(C(=O)OCC(=O)Nc2ccc(Cl)cc2C(=O)c2ccccc2)cc1,-8,-11,69*,-19,-9,-7,73*,
CN(C)[C@@H]1C(=O)C(C(N)=O)=C(O)[C@@]2(O)C(=O)C3=C(O)c4c(O)cccc4[C@@](C)(O)C3C[C@@H]12 (some centres not stated),32*,5,21,-4,16,30*,.,PAFAH1B3 conf FP=13
O=S(=O)(c1ccc(F)cc1)N1CCCCC1c1cccnc1 (configuration not stated),4,0,2,-1,6,6,.,
CCCNC(=O)c1c(N)n(CC2CCCO2)c2nc3ccccc3nc12 (configuration not stated),14,3,-1,12,8,27*,.,PAFAH1B3 conf FP=12
CCCCN1C(=N)C(CC)(CC)C(=O)NC1=O,2,-6,-7,-4,2,9,.,
CC(C)[C@H]1C(=O)N2CCC[C@H]2[C@]2(O)O[C@](NC(=O)[C@@H]3C=C4c5cccc6[nH]cc(c56)C[C@H]4N(C)C3)(C(C)C)C(=O)N12,21,17,-1,9,6,31*,.,PAFAH1B3 conf FP=9
Cc1ccc(CN2C3CCCC2CC(NC(=O)Nc2cccc(F)c2)C3)cc1 (configuration not stated),-2,-4,-4,4,5,2,.,
COCCO[C@H]1CCC2C3CC=C4C[C@@H](O)CC[C@]4(C)C3CC[C@@]21C (some centres not stated),-9,.,-4,.,1,0,.,
Cc1c(C(c2ccc(Cl)cc2Cl)c2c(O)c3ccccc3oc2=O)c(=O)n(-c2ccccc2)n1C (configuration not stated),2,2,39*,3,3,3,33*,
C=C1[C@H]2C[C@H]3[C@H]4N5C[C@]6(C)CCC[C@]47[C@H]([C@H]2O)[C@]3(C[C@]5(O)[C@H]67)[C@@H]1O,0,4,-2,-1,-2,3,.,
CCCCn1c(NS(=O)(=O)c2ccc(C)cc2)c(C(=O)OCC)c2nc3ccccc3nc21,11,3,7,5,6,40*,.,PAFAH1B3 conf FP=7
CC1CCC(NC(=O)CNC(=S)N2CC3CC(C2)c2cccc(=O)n2C3)CC1 (configuration not stated),1,5,8,-1,6,3,.,
CN1CCN(c2nc3c(c(=O)[nH]2)CCC3)CC1,-1,6,1,2,2,3,.,
COc1ccc(-n2c(-c3ccc(C)cc3)nc3ccccc3c2=O)cc1,4,6,1,0,5,3,.,
COc1cccc(-n2c(/C=C/c3ccc(O)c(O)c3)nc3ccccc3c2=O)c1,33*,3,7,20,1,-9,.,
CSc1ccc(C(c2c(O)c3ccccc3oc2=O)c2c(C)n(C)n(-c3ccccc3)c2=O)cc1 (configuration not stated),6,3,40*,4,3,11,27,
Cn1cccc1/C=C1\C(=O)NC(=O)N(Cc2ccccc2Cl)C1=O,.,.,30*,.,2,3,11,
